In publication PMC10726135, “HNF4α isoforms regulate the circadian balance between carbohydrate and lipid metabolism in the liver” one finds binding signal data, which are given here for 57 sequences.

In all, about 18,000 sequences were measured (“log2 normalized intensity”: median about 0.39, highest 2% from about 6.6 on). This excerpt belongs to a sample that is enriched for the highest values.

The target in the test is T1, HNF4alpha2 (COS-7 nuclear extract) (Homo sapiens, UniProt P41235 1-474).
T1 sequence: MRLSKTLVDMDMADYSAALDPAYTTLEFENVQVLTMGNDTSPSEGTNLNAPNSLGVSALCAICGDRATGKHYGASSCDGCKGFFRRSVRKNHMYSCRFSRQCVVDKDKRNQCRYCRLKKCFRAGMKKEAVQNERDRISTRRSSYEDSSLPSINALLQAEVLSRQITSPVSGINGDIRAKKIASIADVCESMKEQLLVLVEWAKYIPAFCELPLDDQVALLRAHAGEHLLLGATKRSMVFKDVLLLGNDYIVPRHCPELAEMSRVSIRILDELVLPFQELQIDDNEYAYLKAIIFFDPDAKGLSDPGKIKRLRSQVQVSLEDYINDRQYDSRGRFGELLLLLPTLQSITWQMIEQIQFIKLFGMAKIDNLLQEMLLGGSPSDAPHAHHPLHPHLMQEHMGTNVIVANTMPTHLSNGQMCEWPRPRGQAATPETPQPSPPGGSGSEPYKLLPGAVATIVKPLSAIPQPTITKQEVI
The test can be described thus: protein-binding microarray; COS-7 nuclear extract on double-stranded Agilent 4x180k PBM; binding buffer, salt, pH and temperature not given in the material; high values mean tight binding. The note with it: chain copies: 2; label: 3' end of strand 1 on the slide; dsDNA, one strand shown. The gist of the method: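 The binding signal is Agilent software's gProcessedSignal after background correction and normalization. Arrays were a custom Agilent SurePrint G3 4x180k design of double-stranded ~60-nt oligonucleotides with ~44,000 test sequences in quadruplicate, probed with nuclear extracts of COS-7 cells transiently expressing a human HNF4α isoform. Scans were made at 2-µm resolution on an Agilent G2565CA scanner.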
Consider “GAATCACTCACTGACCTCTTTTGGATTTTTGCCTAGGGAGATTAGAGTATCGGTCGA”, for which the binding signal worked out at 1.73 log2 normalized intensity.

On to “GCCATCTGGTGGACTTTGCTCTGCTCATTTGCCTAGGGAGATTAGAGTATCGGTCGA”, for which the binding signal came out at 6.26 log2 normalized intensity.

In the case of “TGCAGCCCTGCCACTCTTTTTTAGACTTTGGCCTAGGGAGATTAGAGTATCGGTCGA”, the binding signal came out at 3.72 log2 normalized intensity.

“ATCTCTAAGCTACTGAAAATGACCTTTGTTGCCTAGGGAGATTAGAGTATCGGTCGA”: the binding signal came out at 6.11 log2 normalized intensity.

Consider “GTGGGCAAGTTATCTCGGGGTGGCATGTATGCCTAGGGAGATTAGAGTATCGGTCGA”, for which the binding signal was 1.14 log2 normalized intensity.

Take “CAGTTTGACCTTTGCATTCTTACCCAAGCCGCCTAGGGAGATTAGAGTATCGGTCGA”: the binding signal was 4.4 log2 normalized intensity.

“TAGGTATGCCCCATGGTAAGAACTACAGTTGCCTAGGGAGATTAGAGTATCGGTCGA”: the binding signal is 0.881 log2 normalized intensity.

Consider “CTTTATCTAGATAAGTTTATTTACTTATGTGCCTAGGGAGATTAGAGTATCGGTCGA”, for which the binding signal was found to be 1.49 log2 normalized intensity.

“TCTGCAGCAGATGGCCAGCCTTTGGACTTTGCCTAGGGAGATTAGAGTATCGGTCGA”: the binding signal worked out at 7.15 log2 normalized intensity.

With “TAGCAATAATCTTTGAAATCTGCAAATAGAGCCTAGGGAGATTAGAGTATCGGTCGA”, the binding signal came out at -0.0917 log2 normalized intensity.

As for “CCACAGAATCGCCCCACCCTGCCTGGGTAGGCCTAGGGAGATTAGAGTATCGGTCGA”, the binding signal is 1.35 log2 normalized intensity.

Consider “GATGCTAGGTTTGTGAGTCCAAAGGTCAGCGCCTAGGGAGATTAGAGTATCGGTCGA”, for which the binding signal worked out at 9.14 log2 normalized intensity.

For “CTTTAACGACCTTTGGACTTGAATTATCCTGCCTAGGGAGATTAGAGTATCGGTCGA”, the binding signal stood at 7.84 log2 normalized intensity.

“AGGTCGCAAGCACTGGCTCTGGGGTCAAAGGCCTAGGGAGATTAGAGTATCGGTCGA”: the binding signal was 3.1 log2 normalized intensity.

“ATGTGGTATTAACATGTAAATATGACCTTTGCCTAGGGAGATTAGAGTATCGGTCGA”: the binding signal was found to be 7.12 log2 normalized intensity.

As to “CCTTGGCTGTGTGACTCACCTTTGCTCTGAGCCTAGGGAGATTAGAGTATCGGTCGA”, the binding signal was found to be 3.71 log2 normalized intensity.

“TTACCGGTGTGACTTTGGTTGGATTTCTTGGCCTAGGGAGATTAGAGTATCGGTCGA”: the binding signal was 1.54 log2 normalized intensity.

“TCTGACCAGGCTGATTTAGCTATTTGACCTGCCTAGGGAGATTAGAGTATCGGTCGA”: the binding signal was found to be 4.02 log2 normalized intensity.

In the case of “AGCCTTATTCTTTGATCTCTTATCACCCTGGCCTAGGGAGATTAGAGTATCGGTCGA”, the binding signal was 1.86 log2 normalized intensity.

With “AAGTGGTATCCTGCAGTCAGTCTGATTGGTGCCTAGGGAGATTAGAGTATCGGTCGA”, the binding signal is 0.556 log2 normalized intensity.

With “CCCCTAAAGGAGGCAAGGTCCAAACTTCTCGCCTAGGGAGATTAGAGTATCGGTCGA”, the binding signal was determined as 1.7 log2 normalized intensity.

With “CCAGTGAGACCCATTTTGGACTTTGACCTCGCCTAGGGAGATTAGAGTATCGGTCGA”, the binding signal worked out at 11.9 log2 normalized intensity.

Regarding “GCTCTCCGTGGACTTTGCCCCCTACAGTTTGCCTAGGGAGATTAGAGTATCGGTCGA”, the binding signal came to 9.73 log2 normalized intensity.

For “TATTCCAGGCACAAGAATGGTCATTCTCTGGCCTAGGGAGATTAGAGTATCGGTCGA”, the binding signal turned out to be -0.977 log2 normalized intensity.

Regarding “AGGCCAAACAAAAATATGGACTTTGGAATTGCCTAGGGAGATTAGAGTATCGGTCGA”, the binding signal was found to be 7.99 log2 normalized intensity.

With “TGTAGGTAAGCACAAAGTACAGCTTTTTGTGCCTAGGGAGATTAGAGTATCGGTCGA”, the binding signal was 1.13 log2 normalized intensity.

In the case of “TGATCCAGGGCAAAGGTCATAATTTGATCCGCCTAGGGAGATTAGAGTATCGGTCGA”, the binding signal was 6.34 log2 normalized intensity.

With “AAACCCAAGATTTGGTGTTACCTTTGGACTGCCTAGGGAGATTAGAGTATCGGTCGA”, the binding signal was 5.71 log2 normalized intensity.

For “GCCCTTCCCCCCTCTGCAGCCTTACCCAGTGCCTAGGGAGATTAGAGTATCGGTCGA”, the binding signal came to 4.59 log2 normalized intensity.

For “CATTGGACCCTCCCAGCCAAACCCCACTCCGCCTAGGGAGATTAGAGTATCGGTCGA”, the binding signal stood at 5.01 log2 normalized intensity.

With “TTTGATCCTGATGACTGCAGAGCTTGCTCTGCCTAGGGAGATTAGAGTATCGGTCGA”, the binding signal was -0.687 log2 normalized intensity.

Turning to “CCACTGCGACCTTTGCCCTCCCTAAATCCAGCCTAGGGAGATTAGAGTATCGGTCGA”, the binding signal amounted to 6.95 log2 normalized intensity.

As for “GAACTTTGACCACCTACTGTTTGTGCAGAGGCCTAGGGAGATTAGAGTATCGGTCGA”, the binding signal worked out at 4.13 log2 normalized intensity.

Regarding “GAGTTCTTCAAGTCAGTCAAAATGAATAGTGCCTAGGGAGATTAGAGTATCGGTCGA”, the binding signal came to 1.32 log2 normalized intensity.

On to “GCAGAATCAAAGGTCAAAATATCTGATCGAGCCTAGGGAGATTAGAGTATCGGTCGA”, for which the binding signal was determined as 3.32 log2 normalized intensity.

For the sequence “TTGCTTAAGCATAGCAAAAGTGACCTTTGCGCCTAGGGAGATTAGAGTATCGGTCGA”, the binding signal is 8.56 log2 normalized intensity.

For the sequence “ATTCCCTCCAGCAGGGGATGCCCTTTGACCGCCTAGGGAGATTAGAGTATCGGTCGA”, the binding signal was found to be 8.91 log2 normalized intensity.

Take “CTTGTCTTATCAGCAGGGTCTTTTTGACCTGCCTAGGGAGATTAGAGTATCGGTCGA”: the binding signal is 4.38 log2 normalized intensity.

“TTGACCTTTGGCCAAGGGCAGTGTTTGCCCGCCTAGGGAGATTAGAGTATCGGTCGA”: the binding signal stood at 5.35 log2 normalized intensity.

Regarding “TAACAGGATTTTTGCTGAAGACAGGCCAGGGCCTAGGGAGATTAGAGTATCGGTCGA”, the binding signal came to -0.417 log2 normalized intensity.

For the sequence “CTGCAAAGAAGTCAAACTTTGGACCCACTGGCCTAGGGAGATTAGAGTATCGGTCGA”, the binding signal stood at 5.97 log2 normalized intensity.

Turning to “ACGACCTTTGGACTTGAATTATCCTTATGGGCCTAGGGAGATTAGAGTATCGGTCGA”, the binding signal worked out at 6.27 log2 normalized intensity.

In the case of “GCCTTATTATCTGCTTTTATGACCTTTGACGCCTAGGGAGATTAGAGTATCGGTCGA”, the binding signal worked out at 7.34 log2 normalized intensity.

As for “ATGTGGGGAAACTGGACTGTAATTTGTGGTGCCTAGGGAGATTAGAGTATCGGTCGA”, the binding signal is 1.43 log2 normalized intensity.

Take “TAGCACTTTGGACCTCCACTTTGGAGGGGGGCCTAGGGAGATTAGAGTATCGGTCGA”: the binding signal came out at 1.7 log2 normalized intensity.

In the case of “CTAGGAAACTGACCTTTGCTCATGACTATTGCCTAGGGAGATTAGAGTATCGGTCGA”, the binding signal came to 5.53 log2 normalized intensity.

On to “CACAAATTGGAGAGCATCTTGGACTTGGGAGCCTAGGGAGATTAGAGTATCGGTCGA”, for which the binding signal came to 2.73 log2 normalized intensity.

Take “AGTGGAGAAATAACATTAATGGAAATGCCTGCCTAGGGAGATTAGAGTATCGGTCGA”: the binding signal was found to be -0.84 log2 normalized intensity.

Take “GAACCTGCCCTCTGTCCCATGGTGTACAAGGCCTAGGGAGATTAGAGTATCGGTCGA”: the binding signal came to 1.26 log2 normalized intensity.

“AGACCCTTATCAGTAGTTCTCCTTTCTGCCGCCTAGGGAGATTAGAGTATCGGTCGA”: the binding signal amounted to 1.39 log2 normalized intensity.

For “CTGTCGTCCCAGGGCAAAGGTCACCAGCTAGCCTAGGGAGATTAGAGTATCGGTCGA”, the binding signal is 6.66 log2 normalized intensity.

Consider “TTCCATTGAAGCAGAGTGTCCCATATCACAGCCTAGGGAGATTAGAGTATCGGTCGA”, for which the binding signal came to 0.724 log2 normalized intensity.

As to “CACTATCACCAGGATGGGCCATGACCTTTAGCCTAGGGAGATTAGAGTATCGGTCGA”, the binding signal was found to be 4.48 log2 normalized intensity.

As for “GGACCTGAGGCTTTTGAGTCAATAATGGACGCCTAGGGAGATTAGAGTATCGGTCGA”, the binding signal came out at 1.21 log2 normalized intensity.

“TGTCCCTCCTGACCTTTGGACTTGATAGAGGCCTAGGGAGATTAGAGTATCGGTCGA”: the binding signal turned out to be 9.11 log2 normalized intensity.

Consider “ACAAGCAACCCTCCTCCCTTTGGCCATGAAGCCTAGGGAGATTAGAGTATCGGTCGA”, for which the binding signal was 1.54 log2 normalized intensity.

As to “CAACCAAGTCCATCTGTATTGCCTCCTTTGGCCTAGGGAGATTAGAGTATCGGTCGA”, the binding signal is 1.08 log2 normalized intensity.
